Screening data from PubChem BioAssay.
TDP1 cell noCPT: qHTS for Inhibitors of human tyrosyl-DNA phosphodiesterase 1 (TDP1): qHTS in cells in absence of CPT; DT40 Tdp1-/- hTDP1 cells, no CPT, ATP luminescence, 48 h; Potency, µM (top dose mostly 46.2 µM), for the others: at the top dose activity change, negative = growth inhibition, usual class: inhibitors; 15% of 420,000 active; AID 686978, 2013; also: potency is read from the fitted curve at half-maximal effect; % is scaled to controls: 0 for no effect and ±100 for the full control effect; nearly all actives have a fitted effect of over 55% in size
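Camptothecin absent (DMSO only). Human TDP1-complemented DT40 knockout cells, 400 cells/well, 37 °C for minimum 48 hr; ATP measured via CellTiter-Glo, 30 min dark incubation, luminescence.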
DT40 TDP1 CPT: DT40-hTDP1 cell growth loss with CPT; chicken DT40 Tdp1-/-;hTDP1 cells + 20 nM CPT, ATP luminescence, 48 h; Potency, µM (titrated, usually from 46.2 µM), for inactives: at the highest dose activity change, negative = growth inhibition, usual class: inhibitors; 12% of 420,000 active; AID 686979; also: potency is read from the fitted curve at half-maximal effect; % is scaled to controls: 0 for no effect and ±100 for the full control effect; nearly all actives have a fitted effect of over 55% in size
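Chicken DT40 Tdp1-/- cells stably complemented with human TDP1 were seeded at 400 cells/well in medium containing 20 nM camptothecin, exposed to pin-transferred compounds, and grown at 37 °C for at least 48 hr. Viability was read as ATP luminescence.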
IL1B secr inh: inhibitors of inflammasome signaling (IL-1 beta secretion); activity change, % at 57.5 µM; THP-1 LPS/ATP IL-1B secretion, AlphaLISA, 16 h; active compounds read low; 4.7% of 360,000 active; AID 743279; in the data active = activity change below about -50%; inconclusive = mostly about -30% to -49%; also: % is scaled to controls: 0 for no effect and ±100 for the full control effect
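Secreted IL-1B measured by AlphaLISA bead assay after 16 h compound exposure of THP-1 cells; compounds (final up to 57.5 uM) added 1 h before LPS (250 ng/mL) and ATP (1.25 mM) stimulation; lower signal means less secretion.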
TDP1 block: blocks human tyrosyl-DNA phosphodiesterase 1 | recombinant TDP1, AlphaScreen DNA substrate cleavage | Potency, µM (top dose mostly 130 µM), without a hit: top-dose activity change, negative = inhibition, actives largely listed as inhibitors | 0.28% of 350,000 active | AID 485290; also: potency is read from the fitted curve at half-maximal effect; % is scaled to controls: 0 for no effect and ±100 for the full control effect; nearly all actives have a fitted effect of over 40% in size
Target sequence (Q9NUW8 whole entry, looked up): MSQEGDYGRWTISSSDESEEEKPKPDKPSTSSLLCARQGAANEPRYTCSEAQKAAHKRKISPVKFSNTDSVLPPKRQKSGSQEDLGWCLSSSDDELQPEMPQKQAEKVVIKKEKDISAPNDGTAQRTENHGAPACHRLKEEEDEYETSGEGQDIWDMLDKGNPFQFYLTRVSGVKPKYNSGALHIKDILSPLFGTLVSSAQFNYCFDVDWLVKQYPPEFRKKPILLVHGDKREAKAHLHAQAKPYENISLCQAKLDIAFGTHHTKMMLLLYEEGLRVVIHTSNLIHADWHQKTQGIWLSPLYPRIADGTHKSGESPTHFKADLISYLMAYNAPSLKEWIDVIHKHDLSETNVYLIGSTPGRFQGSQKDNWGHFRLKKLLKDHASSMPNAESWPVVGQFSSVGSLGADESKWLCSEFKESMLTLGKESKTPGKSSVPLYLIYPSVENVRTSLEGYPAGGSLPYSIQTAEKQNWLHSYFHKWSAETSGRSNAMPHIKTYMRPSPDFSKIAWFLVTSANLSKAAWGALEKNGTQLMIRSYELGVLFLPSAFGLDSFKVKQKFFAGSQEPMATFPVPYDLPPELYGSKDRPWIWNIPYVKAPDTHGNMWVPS
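Tdp1 1 nM final; 15 min RT w/ cpd; substrate 15 nM, 5 min; beads 10 ug/ml, 10 min; AlphaScreen read. Neg ctrl: no enzyme.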
TGFb inhibitor: TGF-b pathway inhibition; Potency, µM (highest dose often 46.1 µM), without a hit: at the top dose activity, negative = inhibition, usual class: inhibitors; HepG2 CAGA-GFP TGF-b/SMAD3 reporter, GFP fluorescence, 18 h; TGF-beta stimulated, 500 pg/mL final; 1.2% of 410,000 active; also: potency is read from the fitted curve at half-maximal effect; % is scaled to controls: 0 for no effect and ±100 for the full control effect; nearly all actives have a fitted effect of over 65% in size
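HEPG2 CAGA-GFP reporter cells (1000/well, DMEM with 1% FBS) received compounds, then recombinant TGF-beta at 500 pg/mL final for 18 hours at 37 degrees C. Per-cell GFP summed per well was normalised to unstimulated and stimulated DMSO controls before curve fitting.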
HepG2 tox: counter-screen for TGF-b inhibitors: cytotoxicity in HepG2 cells; HepG2 CAGA-GFP viability, ATP luminescence, 18 h; Potency, µM (top dose mostly 46.1 µM), for inactives: top-dose activity change, negative = cytotoxicity, hits mostly cytotoxic; 0.76% of 410,000 active; AID 588856; also: potency is read from the fitted curve at half-maximal effect
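CellTiter-Glo luminescence gave cytotoxicity after 18 hours at 37 degrees C. The cells were HepG2 CAGA-GFP in 1% FBS DMEM, stimulated with 500 pg/mL TGF-beta after compound addition. %Activity was normalised to no-cell wells (complete cell-killing) and DMSO (no toxicity), and curves were fitted and classified.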
An asterisk follows results filed as active; ? = inconclusive; / = not tested or not shown; [ ] = remark or other dose. Compounds with a hit are over-represented: about 19% of the library has one in this group of screens. Unless noted, calls follow the shape of the dose curve; as a rule, active = well fitted curve in the direction sought with a large enough effect; inconclusive = small, poorly fitted or top-dose-only effect, or another doubt; inactive = no such curve, though single readings can be large; an effect the other way counts as inactive or inconclusive.

SMILES | TDP1 cell noCPT | DT40 TDP1 CPT | IL1B secr inh | TDP1 block | TGFb inhibitor | HepG2 tox
O=C(N/C(=C/c1ccccc1Cl)C(=O)N1CCCCC1)c1ccco1 | ? | 3% | -16 | / | 0% | -24%
COc1ccc(CNc2nc(-c3ccc(OC)c(OC)c3)cc(C(F)(F)F)n2)cc1 | ? | ? | / | -3% | ? | -24%
COC(=O)[C@@H](NC(=O)O[C@@H]1C(=O)c2cc(Br)ccc2O[C@H]1c1ccc2c(c1)OCO2)C(C)C | / | / | / | -1% | / | /
O=C(CNC(=O)C1CCCCC1)OCC(=O)c1ccccc1 | -22% | 6% | / | 1% | 0% | -4%
CC1CC(C)(C)CC2(C1)NC(=O)N(CC(=O)N(C)Cc1nc3ccccc3c(=O)[nH]1)C2=O (stereo not given) | -25% | -25% | 20 | 1% | 10% | 3%
COc1ccc(/C=C/C(=O)c2ccccc2)c(OC)c1 | -19% | -22% | 0 | 2% | ? | -40%
NC(=O)c1ccsc1NC(=O)COC(=O)Cc1ccccc1[N+](=O)[O-] | 21µM* | 23µM* | 39 | / | -3% | -42%
COc1ccc(C(=O)NC(=S)N2CCN(c3ccccc3OC)CC2)cc1OC | 13% | -15% | -6 | 1% | -24% | -1%
C=CCn1c(=N)n(CC(=O)c2ccc(Cl)cc2)c2ccccc21 | ? | 9.2µM* | -90* | / | 0% | -18%
COc1ccc(-c2nc(CS(=O)CC(=O)NC3CCCCC3C)c(C)o2)cc1 (stereo not given) | 4% | -15% | 11 | 0% | ? | -3%
Cc1occc1C(=O)N/N=C/c1c[nH]c2ccccc12 | -7% | -7% | -8 | 4% | 14% | -22%
COC(=O)[C@H](C)NC(=O)N1CCC(Cc2ccccc2)CC1 | 6% | -7% | -2 | / | 7% | 6%
C=CCNC(=O)/C(=C/c1ccccc1OCC)NC(=O)c1ccccc1 | -2% | 5% | -11 | 0% | -1% | 2%
Oc1ccccc1Nc1nc(NCc2ccccc2)c2ccccc2n1 | 12µM* | 12µM* | -101* | 8% | 11µM* | -40%
N#Cc1c(N)nc(SCC(=O)C23CC4CC(CC(C4)C2)C3)c(C#N)c1-c1ccc(Cl)cc1 | ? | ? | 22 | 6% | 0% | 3%
CN(Cc1nc2ccccc2c(=O)[nH]1)C(=O)c1cccc(NC(=O)c2cccs2)c1 | ? | ? | 3 | 0% | 10% | -10%
COc1ccccc1C(=O)NC(=O)Nc1nc(-c2ccccc2)cc(C(F)(F)F)n1 | ? | 15µM* | -24 | 1% | 22% | -10%
CCCC1=NN2C(=N)/C(=C\c3cc(C)n(-c4cccc(C)c4)c3C)C(=O)N=C2S1 | 2% | -15% | -17 | -3% | -4% | 3.5µM*
O=C(NC1CCCCCC1)C1CCN(c2nc3ccccc3o2)CC1 | 16µM* | ? | 18 | -6% | -5% | -25%
CCOc1ccc(-c2nc(CSCC(=O)NC3CCCc4ccccc43)c(C)o2)cc1 (stereo not given) | ? | 18µM* | -77* | 5% | 7% | -14%
Cn1c(=O)[nH]c(=O)c2c1nc(CN1CCN(c3cccc(Cl)c3)CC1)n2CCc1ccccc1 | ? | ? | -19 | 0% | ? | -51%
COC(=O)c1cccc(Nc2c3c(nc4ccccc24)CCC3)c1 | 10µM* | 7.3µM* | -98* | / | -27% | -29%
Cc1cc(C)cc(NC(=S)N=Nc2c(O)n(C)c3ccc(S(=O)(=O)N4CCOCC4)cc23)c1 | 4.6µM* | 1.2µM* | -4 | 6% | ? | -18%
COc1ccc(N2CC(C(=O)N/N=C/c3cccs3)CC2=O)cc1 (stereo not given) | 7% | -15% | 2 | 3% | 13% | 6%
CCCCCCCC(=O)C(C)C(=O)N(C)[C@H](Cc1ccc(OC)cc1)C(=O)N(C)[C@H](C(N)=O)C(C)C (stereo not given in full) | 23µM* | ? | -7 | -3% | ? | -20%
SMILES | TDP1 cell noCPT | DT40 TDP1 CPT | IL1B secr inh | TDP1 block | TGFb inhibitor | HepG2 tox
COc1ccc(-c2cc(C(F)(F)F)n3nc(C(=O)O)cc3n2)cc1OC | -21% | 4% | -3 | 1% | 18% | -4%
COc1ccc(C2CC(c3ccc(OC)cc3O)=NN2C(=O)c2ccccc2)cc1 (stereo not given) | 21µM* | 21µM* | -11 | / | 0% | -8%
CC(=O)c1c(N2CCN(Cc3ccccc3)CC2)nc(=S)n(Cc2ccccc2)c1C | 16µM* | 16µM* | 6 | 2% | ? | -7%
CCCCn1c(SCc2c(C)noc2C)nc2cc(S(N)(=O)=O)ccc21 | ? | 13µM* | ? | -6% | 1% | -33%
CN1CCCC1CCNc1ccc2sc3ccccc3c(=O)c2c1 (stereo not given) | ? | ? | -66* | / | -30% | -74%
COC(=O)C(Cc1c[nH]c2ccccc12)NC(=O)c1cncc(Br)c1 (stereo not given) | 16% | -8% | 26 | / | -8% | -14%
Cc1ccc(NS(=O)(=O)c2cc3c(cc2N2CCC2)NC(=O)CC3)cc1C | / | / | / | 1% | / | /
COc1ccc(-c2cc(=S)ss2)cc1 | ? | 19µM* | / | / | / | /
CCC(c1nnnn1-c1ccc2c(c1)OCCO2)N1CCN(c2cccc(C)c2C)CC1 (stereo not given) | 18µM* | ? | -12 | / | / | /
CCc1ccccc1NC(=O)Cn1c(=O)n(Cc2ccco2)c(=O)c2ccccc21 | -22% | -28% | / | -2% | 1% | -15%
COc1cccc(CNC(=O)Cc2c(C)c3ccc(OC)c(C)c3oc2=O)c1 | -3% | 1% | / | -1% | 0% | -5%
CN1CCC/C1=C1/C(=O)N(c2ccccc2)N=C1NC(=O)Nc1cccc(Cl)c1 | 15µM* | 8.2µM* | -12 | 3% | -11% | 0%
Cc1cccc(C(=O)NC(=S)Nc2ccc(S(=O)(=O)N3CCN(C)CC3)cc2)c1 | 23µM* | ? | 0 | 8% | -5% | -4%
Cc1c(/C=C/C(=O)c2ccc(C(C)C)cc2)cnn1C | ? | ? | -73* | 5% | 3% | -21%
Cc1cc(=S)nc(-c2ccccn2)[nH]1 | 4.6µM* | 3.3µM* | 0 | / | -26% | 2%
c1ccc(N2CCN(Cc3cccn3-c3nnc(N4CCN(C5CCCCC5)CC4)s3)CC2)cc1 | -5% | -6% | / | 4% | 0% | 16%
CCCCN(C=O)c1c(CC)nc2c(OCCOc3ccc(F)cc3)cccn12 | 16µM* | ? | -8 | / | -28% | -15%
